Laboratory results published in PubChem BioAssay AID1159580 (chemical genetic matrix, 2015).
Several values for one entry are separate records, joined by “and”; a condition that tells them apart may be missing. Identical values can stand only once. Hit rate of the full screen: of about 5,500 compounds, about 2,000 (36%) were called active. About 18% were inconclusive and are not listed. Cut-off read from the data, not from the text of the source: active = normalized growth mostly below about 0.91 (no sharp cut-off); inconclusive = no clear call, values can overlap the other calls; inactive = mostly above about 0.92. The list shows a part of the results.

Assay: chemical genetic growth profiling, strain panel (AID 1159580);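 note: tested at 20 µM; growth read once vehicle control cultures reached saturation at 30 °C; 1 = growth at the plate median or of vehicle wells; lower values mean less growth of the strain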
Conditions: S. cerevisiae deletion strains, growth OD

Measured: normalized growth

COc1ccc(C2Sc3ccccc3N(CCN(C)C)C(=O)C2OC(C)=O)cc1 (stereo not given)
inactive: locus YAL013W, strain DEP1, hits give low values 1 | locus YAL021C, strain ccr4, hits give low values 0.985 | locus YAL026C, strain drs2, hits give low values 0.969 | locus YAL030W, strain snc1, hits give low values 0.986 | locus YBL061C, strain skt5, hits give low values 0.987 | locus YBR009C, strain hhf1, hits give low values 1.01 | locus YBR021W, strain FUR4, hits give low values 1.04 | locus YBR023C, strain chs3, hits give low values 0.988 | locus YBR171W, strain sec66, hits give low values 0.966 | locus YBR229C, strain ROT2, hits give low values 1.01 | locus YBR231C, strain swc5, hits give low values 0.919 | locus YBR279W, strain paf1, hits give low values 0.977 | locus YCL011C, strain gbp2, hits give low values 0.971 | locus YCL016C, strain dcc1, hits give low values 0.999 | locus YCL029C, strain bik1, hits give low values 1.03 | locus YCL069W, strain vba3, hits give low values 0.975 | locus YCR088W, strain abp1, hits give low values 0.979 | locus YDL005C, strain med2, hits give low values 0.953 | locus YDL035C, strain GPR1, hits give low values 1.02 | locus YDL040C, strain nat1, hits give low values 0.975 | locus YDL074C, strain BRE1, hits give low values 1.04 | locus YDL101C, strain DUN1, hits give low values 1.01 | locus YDL134C, strain PPH21, hits give low values 1.01 | locus YDL185W, strain tfp1, hits give low values 1.04 | locus YDL192W, strain arf1, hits give low values 1.04 | locus YDR001C, strain nth1, hits give low values 0.949 | locus YDR069C, strain doa4, hits give low values 0.963 | locus YDR101C, strain arx1, hits give low values 1.03 | locus YDR137W, strain rgp1, hits give low values 1.01 | locus YDR150W, strain NUM1, hits give low values 1.01 | locus YDR159W, strain sac3, hits give low values 0.981 | locus YDR162C, strain NBP2, hits give low values 1.01 | locus YDR195W, strain ref2 0.923 | locus YDR297W, strain sur2, hits give low values 0.989 | locus YDR318W, strain mcm21, hits give low values 1.03 | locus YDR334W, strain swr1, hits give low values 0.917 | locus YDR335W, strain msn5, hits give low values 0.943 | locus YDR388W, hits give low values 1.03 | locus YDR392W, strain spt3, hits give low values 1.02 | locus YDR502C, strain sam2, hits give low values 1.03 | locus YEL003W, strain gim4, hits give low values 0.978 | locus YEL037C, strain rad23, hits give low values 0.97 | locus YEL061C, strain CIN8 (second series), hits give low values 0.943 | locus YEL061C, strain CIN8, hits give low values 1.01 | locus YER015W, strain faa2, hits give low values 0.962 | locus YER016W, strain bim1, hits give low values 0.993 | locus YER110C, hits give low values 1.05 | locus YER111C, strain swi4, hits give low values 0.953 | locus YER155C, strain BEM2 (second series), hits give low values 0.986 | locus YER155C, strain BEM2, hits give low values 1.01 | locus YER167W, strain BCK2, hits give low values 1.03 | locus YFR010W, strain ubp6, hits give low values 0.938 | locus YGL078C, strain dbp3, hits give low values 1.03 | locus YGL086W, strain mad1, hits give low values 1.02 | locus YGL167C, strain pmr1, hits give low values 1.01 | locus YGL173C, strain kem1, hits give low values 1.01 | locus YGL227W, strain vid30, hits give low values 0.984 | locus YGL240W, strain doc1, hits give low values 0.983 | locus YGL248W, strain PDE1, hits give low values 1.01 | locus YGL253W, strain hxk2, hits give low values 0.959 | locus YGR078C, strain PAC10, hits give low values 1.01 | locus YGR135W, strain pre9, hits give low values 1.02 | locus YGR229C, strain SMI1, hits give low values 1.05 | locus YGR252W, strain gcn5, hits give low values 1.06 | locus YHR013C, strain ard1, hits give low values 0.979 | locus YHR027C, strain rpn1, hits give low values 0.977 | locus YHR030C, strain SLT2, hits give low values 1.01 and 1.04 | locus YHR079C, strain IRE1 (second series), hits give low values 1.03 | locus YHR079C, strain IRE1, hits give low values 1.01 | locus YHR094C, strain hxt1, hits give low values 1.03 | locus YHR129C, strain ARP1, hits give low values 1.01 | locus YHR142W, strain chs7, hits give low values 0.972 | locus YHR200W, strain rpn10, hits give low values 1.04 | locus YIL066C, strain RNR3, hits give low values 1.01 | locus YIL073C, strain SPO22, hits give low values 1.12 | locus YIL125W, strain kgd1, hits give low values 1.03 | locus YIR030C, strain dcg1, hits give low values 1.04 | locus YJL092W, strain hpr5, hits give low values 0.99 | locus YJL095W, strain BCK1 (second series), hits give low values 0.973 | locus YJL095W, strain BCK1, hits give low values 1.03 and 1.01 | locus YJL115W, strain asf1, hits give low values 0.949 | locus YJL129C, strain trk1, hits give low values 0.925 | locus YJL134W, strain LCB3, hits give low values 1 | locus YJL154C, strain vps35, hits give low values 0.982 | locus YJL164C, strain tpk1, hits give low values 0.996 | locus YJL166W, strain qcr8, hits give low values 0.986 | locus YJL168C, strain set2, hits give low values 1.04 | locus YJL187C, strain SWE1 (second series), hits give low values 1.01 | locus YJR066W, strain TOR1, hits give low values 0.942 | locus YJR075W, strain HOC1, hits give low values 1.02
